Experimental data: PubChem BioAssay AID1159580 (chemical genetic matrix, 2015)
“And” between values parts separate entries of the source, which are not always exact repeats. Identical values can stand only once. About 2,000 (36%) of roughly 5,500 compounds were called active. Another 18% or so got no clear call; they are omitted. No stated cut-off is given here; in the data, active means normalized growth mostly below about 0.91 (no sharp cut-off); inconclusive means no clear call, values can overlap the other calls; inactive means mostly above about 0.92. Some of the results follow.

Test: chemical genetic growth profiling, strain panel (AID 1159580);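 further: tested at 20 µM; growth read once vehicle control cultures reached saturation at 30 °C; 1 = growth at the plate median or of vehicle wells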
Settings: S. cerevisiae deletion strains, growth OD

Measured: normalized growth

COc1c2ccoc2nc2c(OC)c(OCC(O)C(C)(C)O)ccc12 (configuration not stated)
inactive: locus YAL013W, strain DEP1, stronger effect = lower value 0.992 | locus YAL021C, strain ccr4, stronger effect = lower value 1.04 | locus YAL026C, strain drs2, stronger effect = lower value 1.02 | locus YAL030W, strain snc1, stronger effect = lower value 1.01 | locus YBL061C, strain skt5, stronger effect = lower value 1.02 | locus YBR009C, strain hhf1, stronger effect = lower value 1.02 | locus YBR021W, strain FUR4, stronger effect = lower value 0.992 | locus YBR023C, strain chs3, stronger effect = lower value 1.02 | locus YBR171W, strain sec66, stronger effect = lower value 1.02 | locus YBR229C, strain ROT2, stronger effect = lower value 1 | locus YBR231C, strain swc5, stronger effect = lower value 1.01 | locus YBR279W, strain paf1, stronger effect = lower value 1.01 | locus YCL011C, strain gbp2, stronger effect = lower value 1.03 | locus YCL016C, strain dcc1, stronger effect = lower value 1.02 | locus YCL029C, strain bik1, stronger effect = lower value 0.974 | locus YCL061C, strain MRC1, stronger effect = lower value 1.03 | locus YCL069W, strain vba3, stronger effect = lower value 1.01 | locus YCR088W, strain abp1, stronger effect = lower value 1.02 | locus YDL005C, strain med2, stronger effect = lower value 1.01 | locus YDL035C, strain GPR1, stronger effect = lower value 0.992 | locus YDL040C, strain nat1, stronger effect = lower value 1.01 | locus YDL074C, strain BRE1, stronger effect = lower value 1.02 | locus YDL101C, strain DUN1, stronger effect = lower value 1 | locus YDL134C, strain PPH21, stronger effect = lower value 0.991 | locus YDL185W, strain tfp1, stronger effect = lower value 0.974 | locus YDL192W, strain arf1, stronger effect = lower value 0.984 | locus YDR001C, strain nth1, stronger effect = lower value 1.01 | locus YDR069C, strain doa4, stronger effect = lower value 1.03 | locus YDR101C, strain arx1, stronger effect = lower value 1 | locus YDR137W, strain rgp1, stronger effect = lower value 1.02 | locus YDR150W, strain NUM1, stronger effect = lower value 0.99 | locus YDR159W, strain sac3, stronger effect = lower value 1.01 | locus YDR162C, strain NBP2, stronger effect = lower value 1.02 | locus YDR195W, strain ref2 0.976 | locus YDR297W, strain sur2, stronger effect = lower value 1.02 | locus YDR318W, strain mcm21, stronger effect = lower value 0.981 | locus YDR334W, strain swr1, stronger effect = lower value 1.02 | locus YDR335W, strain msn5, stronger effect = lower value 1.02 | locus YDR388W, stronger effect = lower value 0.997 | locus YDR392W, strain spt3, stronger effect = lower value 0.982 | locus YDR502C, strain sam2, stronger effect = lower value 1.01 | locus YEL003W, strain gim4, stronger effect = lower value 1.01 | locus YEL037C, strain rad23, stronger effect = lower value 1.01 | locus YEL061C, strain CIN8 (second series), stronger effect = lower value 1.01 | locus YEL061C, strain CIN8, stronger effect = lower value 1 | locus YER015W, strain faa2, stronger effect = lower value 1.02 | locus YER016W, strain bim1, stronger effect = lower value 1.01 | locus YER110C, stronger effect = lower value 0.983 | locus YER111C, strain swi4, stronger effect = lower value 1.02 | locus YER155C, strain BEM2 (second series), stronger effect = lower value 1.04 | locus YER155C, strain BEM2, stronger effect = lower value 0.996 | locus YER167W, strain BCK2, stronger effect = lower value 0.972 | locus YFR010W, strain ubp6, stronger effect = lower value 1.02 | locus YGL078C, strain dbp3, stronger effect = lower value 0.983 | locus YGL086W, strain mad1, stronger effect = lower value 0.976 | locus YGL167C, strain pmr1, stronger effect = lower value 1.01 | locus YGL173C, strain kem1, stronger effect = lower value 1.02 | locus YGL227W, strain vid30, stronger effect = lower value 1.02 | locus YGL240W, strain doc1, stronger effect = lower value 1.04 | locus YGL248W, strain PDE1, stronger effect = lower value 0.991 | locus YGL253W, strain hxk2, stronger effect = lower value 1.02 | locus YGR078C, strain PAC10, stronger effect = lower value 1.02 | locus YGR135W, strain pre9, stronger effect = lower value 0.995 | locus YGR229C, strain SMI1, stronger effect = lower value 1.02 | locus YGR252W, strain gcn5, stronger effect = lower value 0.984 | locus YHR013C, strain ard1, stronger effect = lower value 1.03 | locus YHR027C, strain rpn1, stronger effect = lower value 1.01 | locus YHR030C, strain SLT2, stronger effect = lower value 0.99 and 1.02 | locus YHR079C, strain IRE1 (second series), stronger effect = lower value 1 | locus YHR079C, strain IRE1, stronger effect = lower value 1.03 | locus YHR094C, strain hxt1, stronger effect = lower value 0.971 | locus YHR129C, strain ARP1, stronger effect = lower value 1 | locus YHR142W, strain chs7, stronger effect = lower value 1.03 | locus YHR200W, strain rpn10, stronger effect = lower value 0.974 | locus YIL066C, strain RNR3, stronger effect = lower value 0.998 | locus YIL073C, strain SPO22, stronger effect = lower value 0.9 | locus YIL125W, strain kgd1, stronger effect = lower value 0.999 | locus YIR030C, strain dcg1, stronger effect = lower value 0.983 | locus YJL092W, strain hpr5, stronger effect = lower value 1.01 | locus YJL095W, strain BCK1 (second series), stronger effect = lower value 1.01 | locus YJL095W, strain BCK1, stronger effect = lower value 1.05 and 1 | locus YJL115W, strain asf1, stronger effect = lower value 1.02 | locus YJL129C, strain trk1, stronger effect = lower value 1.04 | locus YJL134W, strain LCB3, stronger effect = lower value 0.989 | locus YJL154C, strain vps35, stronger effect = lower value 1.02 | locus YJL164C, strain tpk1, stronger effect = lower value 1.02 | locus YJL166W, strain qcr8, stronger effect = lower value 1.02 | locus YJL168C, strain set2, stronger effect = lower value 0.995 | locus YJL187C, strain SWE1 (second series), stronger effect = lower value 1.01 | locus YJL187C, strain SWE1, stronger effect = lower value 1.01 | locus YJR043C, strain POL32, stronger effect = lower value 0.987 | locus YJR066W, strain TOR1, stronger effect = lower value 0.964
